Compound activity: PubChem, National Center for Advancing Translational Sciences (NCATS)
D1 potentiator = human D1 dopamine receptor positive modulation | P21728 | AID 504651 | 360,000 tested, 0.036% active | potentiation, % at 10 µM | HEK293 TREx D1 cells, calcium flux, dopamine EC20 potentiation; in the data active means potentiation above about 30%; further: 0% is about no effect
D1 antagonist = blocks dopamine activation of the human D1 receptor; HEK293 TREx D1 cells, calcium flux, dopamine EC80; hits give low values; P21728; activity change, negative = inhibition, % at 10 µM; 360,000 tested, 3.2% active; in the data active means activity change below about -30%; further: on the % scale 0 is the no-effect control and ±100 the full control effect
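Using tetracycline-induced force-coupled D1 Hek293 cells and a calcium dye, signals were followed for 180 s after compound, then for 180 s after EC80 dopamine, to detect inhibitors.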
Chronic BCR inh = chronic active BCR signaling inhibition | ABC-DLBCL IkBa-CBG/CBR reporter, luminescence ratio, 4 h | Potency, µM (series often up to 46.1 µM), inactives show top-dose activity change, negative = inhibition, actives largely listed as inhibitors | 340,000 tested, 0.05% active | AID 493014; active means well fitted inhibition curve with a large enough effect in the signal ratio, with a control signal flat, not every such curve was filed as active; inconclusive means small, poorly fitted or top-dose-only effect, or effect the other way, or a change in a side signal; the % refers to the signal ratio;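 further: potency means the concentration at half of the fitted maximal effect; plate controls were basal doxycycline-induced cells for no effect and cells given 10 µM MG132 for full effect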
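Doxycycline induced both beetle luciferases in TMD8 lymphoma cells; IKK-driven degradation limits the IkappaBalpha-fused green signal, while red luminescence normalises for cell number and nonspecific effects. Compounds tested up to 46 uM, 4 hrs.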
D1 agonist = human D1 receptor agonism; HEK293 T-REx D1 cells, calcium flux, agonist mode; P21728; 360,000 tested, 1% active; activation, % at 2 µM; in the data active means activation above about 30%; further: 0% is about no effect
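Agonism was scored from calcium flux recorded over 180 s (1 read/s) after pintool compound addition, following a 10-cycle baseline. Cells were inducible force-coupled HEK293 TREx D1, plated overnight at 30 C and loaded with no-wash calcium dye.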
D3 ag = activates the human D3 dopamine receptor. D3R DiscoveRx beta-arrestin cells, luminescence, 90 min. max activation, %. P35462. 410,000 tested, 0.58% active; in the data active means max activation above about 30%; further: 0% is about no effect
Target sequence (P35462 whole entry, looked up): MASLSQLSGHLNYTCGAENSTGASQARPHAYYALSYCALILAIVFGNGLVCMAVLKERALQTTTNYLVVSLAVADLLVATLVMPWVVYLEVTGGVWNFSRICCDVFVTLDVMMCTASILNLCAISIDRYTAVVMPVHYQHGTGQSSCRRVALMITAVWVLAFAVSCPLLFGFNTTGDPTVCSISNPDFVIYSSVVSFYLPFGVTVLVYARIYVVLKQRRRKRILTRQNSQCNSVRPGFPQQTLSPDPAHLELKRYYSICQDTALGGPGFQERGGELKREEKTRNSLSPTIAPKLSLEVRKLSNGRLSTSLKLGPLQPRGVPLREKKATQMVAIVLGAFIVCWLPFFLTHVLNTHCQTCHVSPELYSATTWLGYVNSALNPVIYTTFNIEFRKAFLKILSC
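Cells at 1500/well, incubated overnight, then treated with pinned compounds (dopamine as control) for 90 min at 37 degrees C. DiscoveRx reagent added for 30 - 60 minutes at room temperature; luminescence read.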
D3 antag = antagonists of human D3 dopamine receptor. P35462. D3R cells, DiscoveRx beta-arrestin luminescence, antagonist mode; hits give low values. max response, negative = inhibition, %. 360,000 tested, 2.5% active. AID 652054; in the data active means max response below about -50%; inconclusive means no clear call, values can overlap the other calls; further: on the % scale 0 is the no-effect control and ±100 the full control effect
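Cells expressing the human receptor were seeded at 1500 cells/well, incubated overnight at 37 degrees C in 5% CO2, then exposed to library compounds with dopamine controls for 90 minutes at 37 degrees C before luminescent detection.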
* = called active by the depositor; ? = inconclusive; · = no result given; ! = a repeat was not active. Hits are enriched below; roughly 6% of the tested compounds scored in any of these assays.

SMILES	D1 potentiator	D1 antagonist	Chronic BCR inh	D1 agonist	D3 ag	D3 antag
COc1ccc(CNC(=O)c2ccc3nc(CCc4ccccc4)oc3c2)c(OC)c1	-2	-42*	·	30	8	·
Cc1ccc(-n2nc(-c3ccc(F)cc3)c3cnc4cc5c(cc4c32)OCO5)cc1C	-2	12	·	0	3	·
CC(=O)Nc1ccc(Sc2ccc([N+](=O)[O-])o2)cc1	·	·	·	·	-26	-74*
CC1(Oc2cccc(C#N)c2)CCN(Cc2csc3ccccc23)C1 (stereo not given)	·	·	·	·	-25	-81*
Cc1cc(-c2ccc(C)c(S(=O)(=O)NCC3CCN(Cc4ccc(F)cc4)CC3)c2)on1	-7	-33*!	1%	9	-12	-17
CCCCN(CCCC)C(=O)c1cc2c(=O)n3ccccc3nc2s1	6	8	·	-1	2	·
COc1cccc(-c2cnc(C(O)c3cc(C)cc(C)c3)[nH]2)c1 (stereo not given)	·	·	·	·	-11	0
Cc1n[nH]c(C)c1CCCCOc1ccc([N+](=O)[O-])cc1	-7	-39*	0%	13	10	16
CC(C)Cn1cnc2c1c(=O)[nH]c(=O)n2Cc1ccccc1	-2	-47*	-1%	2	-2	-13
O=C(CCN=C1NS(=O)(=O)c2ccccc21)OCC(=O)c1ccc(F)cc1	-6	-13	13%	4	-3	-1
CC(C)C(=O)NCCn1ccc2ccccc21	-5	14	3%	1	-3	-53*
COc1ccc(-c2noc(CNS(=O)(=O)c3ccc(NC(C)=O)cc3)n2)cc1	5	13	5%	3	-1	1
Cc1ccc(CN2C(=O)CSCC2(C)C(=O)NCc2ccccc2)cc1 (stereo not given)	·	·	·	·	-5	?
COc1ccc(-n2c(Cc3cccn3C)nnc2SCC(=O)Nc2ccccc2C)cc1	3	-1	0%	2	0	-7
COc1ccc(CNC(=O)COc2cc3c(c4oc(=O)cc(C)c24)CCC(C)(C)O3)cc1OC	-5	-31*	-5%	3	28	66
O=C(c1cccc(OC2CCN(Cc3ccc(F)cc3Cl)CC2)c1)N1CCCC1	-7	-33*	-1%	6	-27	0
COc1ccc(OC)c(-c2csc(NC(=O)COC(=O)C3(C)CC3(Cl)Cl)n2)c1 (stereo not given)	-6	-48*	?	2	-2	4
CCc1ccc(NC(=O)CCS(=O)(=O)c2ccc3c(c2)n(C)c(=O)c(=O)n3C)cc1	-3	10	·	0	6	·
COc1ccc(N2CCN(C(=O)CCC(=O)N3CCOc4ccc(Cl)cc43)CC2)cc1	-7	-4	2%	1	0	-3
COc1ccccc1N1CCN(C(=O)c2cc3c(s2)-c2ccccc2OC3)CC1	-12	-4	15%	3	2	39
O=C(Nc1ccc(S(=O)(=O)NCc2cccnc2)cc1)c1ccccc1Cl	-4	-5	-1%	1	-8	-83*
CC(CNC(=O)CC[C@H]1O[C@@H](n2ccc(=O)[nH]c2=O)[C@H](O)[C@@H]1O)c1ccccc1 (stereo not given in full)	·	·	·	·	10	12
COc1ccc(OCCSc2nnc(CCNC(=O)c3ccc(OC)cc3)n2C)cc1	-8	8	0%	1	2	-15
COc1ccccc1NS(=O)(=O)c1cccc(C(=O)N/N=C/c2ccc([N+](=O)[O-])o2)c1	-1	6	?	2	-19	-8
CC(C)CCC(CCNCc1ccccn1)c1ccc2c(c1)OCO2 (stereo not given)	6	-15	0%	30*	-21	-23
SMILES	D1 potentiator	D1 antagonist	Chronic BCR inh	D1 agonist	D3 ag	D3 antag
CC1(Cc2ccc(Cl)cc2)C(=O)Nc2c(Cl)cccc21 (stereo not given)	·	·	·	·	-7	0
Cc1cc(C)n(-c2cc(N3CCN(S(=O)(=O)c4ccc(C)c(C)c4)CC3)ccc2[N+](=O)[O-])n1	·	·	11%	·	0	21
O=C(COC(=O)c1ccccc1F)Nc1cccnc1Cl	2	7	?	1	39*	-3
CC1CCN(S(=O)(=O)c2ccc(S(=O)(=O)N3CCCC3)cc2)CC1	-11	-19	-5%	0	34*	6
COCCN1CCn2c(nc3cc(NC(=O)c4ccc(OC)cc4)ccc32)C1	-1	-52*	-6%	0	-6	-14
CCC(CC)C(=O)OCc1cc(=O)n2nc(C3CC3)sc2n1	1	-8	·	2	45*	·
Cc1ccc2c(c1)c1c(n2CC(O)CN2CCCCCC2)CCCC1 (stereo not given)	-7	-21	-12%	18	-2	-68*
Cc1ccc(S(=O)(=O)Cn2nnnc2C(C(C)C)N2CCN(Cc3ccco3)CC2)cc1 (stereo not given)	-2	-7	-1%	0	-31	-59*
CC(N)=Nc1ccc([N+](=O)[O-])cc1	2	-1	0%	4	2	-20
CC(C)CC(=O)Nc1nnc(S(=O)(=O)N(CC(C)C)c2ccccc2)s1	3	2	·	0	-15	·
CCc1cccc(C)c1Nc1c(-c2cccc(O)c2)nc2nc(C)cc(C)n12	4	10	·	1	7	·
O=C(Oc1cc(-c2ccccc2)no1)c1ccc(F)cc1	0	-47*	?	1	0	4
COc1ccc(NC(=O)CSc2nc(-c3cccs3)cc(C(F)(F)F)n2)c(OC)c1	0	10	·	5	24	·
COc1ccc(CN2CCN(c3ncccn3)CC2)c(C)c1C	5	7	0%	-3	71*	-20
CCN1CCN(c2sc(S(=O)(=O)CC)nc2S(=O)(=O)c2ccc(C)cc2)CC1	·	·	·	·	-8	-80*
C=CCc1ccc(OCC(O)CN2CCc3ccccc3C2)c(OC)c1 (stereo not given)	-2	15	-11%	6	-18	-100*
COc1ccc(OCCN2CCC(C(=O)NC(c3ccc(Cl)cc3)c3cccnc3)CC2)cc1 (stereo not given)	·	·	·	·	-15	20
O=C(Cn1c(-c2cncs2)nc2ccccc21)NCc1ccccc1	-1	2	-19%	2	-35	-84*
CC(C)CC1Nc2ncnc(N3CCOCC3)c2N(Cc2ccccc2)C1=O (stereo not given)	·	·	0%	·	60*!	1
CCCS(=O)(=O)NC(=O)C1(C)CCN(C(=O)c2ccnc(Cl)c2)C1 (stereo not given)	·	·	·	·	-4	0
COc1ccc(CCNC(=O)C2COc3ccccc3C2)cc1OC (stereo not given)	2	1	·	5	-3	·
CCn1c(=O)n(CC)c2cc(N3CCCC3)c(NC(=O)c3ccc(C)cc3)cc21	-1	-16	4%	-1	7	1
CC(C)Oc1ccc(CCC(=O)N/N=C/c2ccc3c(c2)OCO3)cc1	-1	1	1%	6	6	16
O=C(Nc1ccc(N2CCCCC2)c(Cl)c1)c1ccc(N2CCOCC2)c([N+](=O)[O-])c1	-8	-48*	13%	1	-6	-13
